# Out of some 270,000 compounds screened, about 620 (0.23%) were called active. Not shown: some 12% with an inconclusive outcome. The sample as a whole holds a higher share of actives than the screen did. Unmarked numbers belong to inactive results. The call rests on the fitted dose curve; in most records, active means well fitted inhibition curve with a large enough effect in the polarisation, with a control signal flat (not every such curve was filed as active); inconclusive means small, poorly fitted or top-dose-only effect, or effect the other way, or a change in a side signal; inactive means no such curve, though single readings can be large or run the other way; the % refers to the polarisation.
# Target: Menin (Homo sapiens) (UniProt O00255)
# Test: qHTS Assay for Inhibitors Targeting the Menin-MLL Interaction in MLL Related Leukemias: Competition With Texas Red Labeled MLL-derived Mutant Peptide; on FP activity change, negative = inhibition: % of control where 0% means no effect
# Conditions: fluorescence polarization; series mostly up to 61.6 µM; FP activity change, negative = inhibition: at the top concentration
# Source text: qHTS Assay for Inhibitors Targeting the Menin-MLL Interaction in MLL Related Leukemias NIH Chemical Genomics Center [NCGC] NIH Molecular Libraries Probe Centers Network [MLPCN] MLPCN Grant: MH084875-01A1 Assay Submitter (PI): Jolanta Grembecka, Tomasz Cierpicki, University of Virginia Translocations of the MLL (Mixed Lineage Leukemia) gene are frequently found in human leukemias affecting both children and adults. Fusion of MLL to one of more than 60 genes results in generation of oncogenic proteins upregulating Hox genes, which are vital to blood cell development. Patients harboring fusion of the MLL gene suffer from aggressive leukemias and respond poorly to available therapies. All of the oncogenic fusion proteins have a preserved N-terminal fragment of MLL that has been identified to interact with menin. It has been recently discovered that association with menin is critical to the leukemogenic activity of the MLL fusion oncoproteins. Selective targeting of the menin-MLL interaction could provide an attractive therapeutic approach to develop novel drugs for MLL-related leukemias. Small molecules blocking the menin-MLL interaction should reverse the oncogenic potential of MLL fusion proteins. We have developed and optimized a fluorescence polarization-based assay for the identification of Menin-MLL inhibitors. The assay was run employing two different MLL-derived peptides. The present assay uses a 12 amino acid peptide labeled with fluorescein at its N-terminus. This peptide consists of the menin high affinity binding motif from MLL and is potently bound by menin. Another peptide with a mutated sequence, labeled with Texas Red, was used in parallel as a less stringent screen for inhibitors.
# The Menin protein, the MLL-wild type (w.t.) derived peptide (N-terminal 12 amino acids), the MLL-derived peptide labeled with Texas Red and the MLL-w.t. peptide labeled with Fluorescein were kindly supplied by laboratory of Dr. Jolanta Grembecka, University of Virginia. All protein and peptide solutions were stored in single use aliquots at -80C. The Eu3+ Cyrptate-conjugated mouse monoclonal antibody anti-6 Histidine (Eu3+-AB) and the Streptavidin-XL665 conjugate (XL665) were purchased from Cisbio International (Bedford, MA). All antibody and XL665 conjugate solution stocks were stored in single use aliquots at -20C. The Buffer components for all assays were purchased from Sigma-Aldrich (St. Louis, MO) and Invitrogen (Carlsbad, CA). FP Assay Reagents: 1. FP reaction buffer: 50 mM Tris-HCl pH 7.5, 50 mM NaCl, 1mM DTT. Before use, 0.05% BSA is added. 2. Menin protein, MLL-w.t. labeled with fluorescein, MLL-mutant peptide labeled with texas red. Stored in singe use aliquots at -80C. 3. MLL-w.t. unlabeled peptide as positive control: 10 uM final in FP buffer. FP Assay Procedure: 1. Prepare Menin at 200 nM, MLL-w.t.-fluorescein at 25 nM, and MLL-mutant-texas red at 50 nM mixture in FP buffer. 2. Prepare Menin at 200 nM, MLL-w.t.-fluorescein at 25 nM, MLL-mutant-texas red at 50 nM, and 10 uM MLL-w.t. unlabeled mixture in FP buffer. 3. Prepare MLL-w.t.-fluorescein at 25 nM and MLL-mutant-texas red at 50 nM mixture in FP buffer. 3. Dispense 4 ul per well of reagent in step 1 in columns 2, 4 - 48 in a black 1536 well plate, dispense 4 ul per well of reagents from steps 2 and 3 in columns 1 and 3 respectively. Incubate plate at ambient for 15 minutes. 4. Transfer 23 nl per well of compound to plate and incubate at ambient for 1 hr. 5. Read fluorescence polarization for each label using the PerkinElmer Envision. Envision protocol for fluorescein: FITC FP Dual Enh Mirror, Excitation filter 480, Emission filter (1) P-pol 535, Emission filter (2) S-pol 535 Envision protocol for texas red: FP Dual Enh Mirror, Excitation filter 555, Emission filter (1) P-pol 632, Emission filter (2) S-pol 632
# Potency means the concentration at half of the fitted maximal effect.
# Menin (Homo sapiens), sequence (O00255 whole entry, looked up): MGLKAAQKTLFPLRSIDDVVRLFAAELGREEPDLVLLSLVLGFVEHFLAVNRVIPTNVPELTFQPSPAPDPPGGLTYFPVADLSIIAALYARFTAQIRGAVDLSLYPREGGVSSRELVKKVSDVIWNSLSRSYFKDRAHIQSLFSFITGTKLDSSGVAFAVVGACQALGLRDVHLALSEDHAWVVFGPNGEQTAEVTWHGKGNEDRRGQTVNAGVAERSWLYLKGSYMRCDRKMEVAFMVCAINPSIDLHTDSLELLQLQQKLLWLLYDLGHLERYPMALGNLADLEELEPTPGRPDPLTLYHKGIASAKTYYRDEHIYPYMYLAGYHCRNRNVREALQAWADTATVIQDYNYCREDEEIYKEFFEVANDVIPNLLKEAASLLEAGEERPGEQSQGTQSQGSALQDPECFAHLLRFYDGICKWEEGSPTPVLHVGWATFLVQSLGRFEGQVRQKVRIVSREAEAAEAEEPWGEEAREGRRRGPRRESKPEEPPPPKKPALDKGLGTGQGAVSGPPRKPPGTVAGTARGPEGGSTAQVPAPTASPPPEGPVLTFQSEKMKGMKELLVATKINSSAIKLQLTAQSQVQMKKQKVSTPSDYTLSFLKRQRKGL
SMILES,"FP activity change, negative = inhibition",Potency
O=C1CN(Cc2ccccc2)S(=O)(=O)c2ccccc21,5.81%,
CCC(C)(C)NC(=O)C(c1ccc(OC)cc1)N(C(=O)CCC(=O)Nc1cc(C)on1)c1ccc(OC)cc1OC (configuration not stated),-17.8%,
COc1ccccc1N1CCN(S(=O)(=O)CCNC(=O)c2ccc(OC(C)C)cc2)CC1,-12.6%,
COc1ccc(CNc2ncnc3ccc(-c4cccnc4)cc23)c(OC)c1,-6.79%,
COCCNC(=O)COc1ccc(N(C)S(=O)(=O)c2ccc3ccccc3c2)cc1,0.697%,
COC(=O)c1ccc2c(=O)n(CCN3CCOCC3)c(SCC(=O)Nc3cccc(OC)c3)nc2c1,-4.18%,
CC(=O)N1CCOc2ccc(S(=O)(=O)N3CCN(c4cccc(C(F)(F)F)c4)CC3)cc21,14.8%,
Cc1ccc(N(Cc2cc3ccccc3[nH]c2=O)C(=O)c2cccs2)cc1,0.868%,
CC(C)CN(Cc1c(O)ccc2c(=O)c(-c3ccccc3)coc12)CC(C)C,16.6%,
CCOC(=O)c1cccc(NC(=O)C2CCN(c3ncnc4c3nc3n4CCCCC3)CC2)c1,-10.2%,
COc1cc(/C=C2\SC(=O)NC2=O)ccc1OCc1ccc(Cl)nc1,3.5%,
COc1cc(C(=O)NC2CCN(Cc3ccccc3)CC2)cc(Cl)c1OC(C)C,-8.46%,
CCN1C(=S)N[C@@H](c2cccc(C(F)(F)F)c2)C(C(=O)OC)=C1C,-22.2%,
Cc1ccc(C(=O)NNC(=O)c2cc3cc4ccccc4nc3s2)cc1,,17.8 µM (active)
CCOc1ccccc1NC(=S)NC(=O)CCc1ccccc1,5.54%,
Cc1ccc(SCC(CC(C)C)N2CCN(CCc3ccccc3)CCC2=O)cc1 (configuration not stated),-8.63%,
CNC(=O)[C@]1(C(F)(F)F)C[C@H](CCc2ccccc2)CCCO1,3.94%,
CCOC(=O)c1csc(CCNC(=O)c2oc3c(Cl)cc(C)cc3c2C)n1,-13.1%,
C=C1CCN(C(CC(C)C)C(=O)NCc2cc(OC)c(OC)c(OC)c2)S(=O)(=O)c2ccccc21 (configuration not stated),-12.1%,
COc1ccc(CCNC(=O)c2cnc(Cl)c(Cl)c2)cc1,13.2%,
CCOC(=O)N1CC=C2C(C#N)=C(N)C(C#N)(C#N)[C@H](c3cccs3)[C@H]2C1,1.03%,

SMILES,"FP activity change, negative = inhibition",Potency
CCNC(=O)c1cnn(-c2ccccc2)c1-c1ccccc1,-5.6%,
Cc1cc2oc(=O)cc(CN(C)Cc3ccc(OC(F)F)cc3)c2cc1Cl,7.43%,
CC(C)c1ccc(NC(=O)C2CCCN(S(=O)(=O)c3cccnc3)C2)cc1 (configuration not stated),-12.3%,
COCCN1C(=O)C(=O)/C(=C(/O)c2ccc(S(=O)(=O)N3CCCCC3)cc2)C1c1ccc(OC)c(OC)c1 (configuration not stated),8.43%,
CC(C)C(C)NC(=O)COc1nc2ccccc2nc1N(C)C1CCCCC1 (configuration not stated),-8.68%,
COc1ccc(-c2nc3ccccc3c(=O)n2CCc2ccc(O)cc2)cc1,4.36%,
COc1ccc(C2/C=C\CN(C(=O)c3ccc(C)cc3)C(Cc3ccccc3)C(=O)N2Cc2ccc(F)cc2)cc1 (configuration not stated),30.8%,
CC1CCN(CC(O)COc2ccc(C(=O)c3ccccc3)cc2)CC1 (configuration not stated),-25.4%,
COc1cc(C(=O)NCc2cc3cc(Cl)ccc3n2C)cc(OC)c1OC,2.93%,
CCC1Sc2ccc(S(=O)(=O)CCC(=O)NCc3cccs3)cc2NC1=O (configuration not stated),3.79%,
Cc1ccc(OCC(=O)Nc2ccc(N3CCN(C(=O)c4ccco4)CC3)cc2)c(C)c1,-25.9%,
COc1ccc(Br)cc1C1C2C=CCC(C)C2C(=O)N1Cc1ccccc1 (configuration not stated),-15.8%,
Cc1ccc(N(Cc2cc(=O)[nH]c3ccccc23)C(=O)CCl)cc1,,10 µM (active)
O=C(NCCc1ccccc1Cl)C1CCC(=O)N(CCCc2ccccc2)C1 (configuration not stated),-5.76%,
Cc1ccccc1CN1CCC(C(=O)Nc2ccc(Oc3cccnc3)cc2)CC1,-9.01%,
COc1ccc(Cn2c(=S)[nH]c3cc(C(=O)NCCCN4CCOCC4)ccc3c2=O)cc1,14.5%,
COc1cc(OC)c2c(c1C(CCN1CCCCC1)c1ccc(N(C)C)cc1)OC(=O)CC2c1ccc(N(C)C)cc1 (configuration not stated),2.4%,
C/C(=N\NC(=O)c1ccoc1C)c1ccccc1O,4.06%,
COc1cc(C(=O)NCc2ccncc2)cc(Br)c1OCc1ccccc1,51.3%,
CCOc1cc(/C=C/c2nc3ccccc3c(=O)[nH]2)cc(Br)c1OC,25.1%,
CC(Cc1cccs1)N(Cc1ccc(Cl)cc1)C(=O)c1ccncc1 (configuration not stated),-15.9%,

SMILES,"FP activity change, negative = inhibition",Potency
COCCOC(=O)c1sc(=S)n(CCOC)c1N,,28.2 µM (active)
COc1cc(OC)c2c(C)cc(=O)oc2c1C(CCN1CCCCC1)c1ccc(N(C)C)cc1 (configuration not stated),-13.6%,
COc1ccc(NC(=O)c2cccc3c2C(=O)N(CC2CCCO2)C3)cc1OC (configuration not stated),20.2%,
O=C(NCCc1cccc(F)c1)C1CCCN(c2nc3ccccc3s2)C1 (configuration not stated),-11.9%,
C=C1C(=CC=C2CCC[C@@]3(C)[C@@H]2CC[C@H]3[C@H](C)CCCC(C)C)C[C@@H](O)C[C@@H]1O,-6.01%,
NS(=O)(=O)c1ccc(CNC(=O)c2cccc(Oc3ccccc3)c2)cc1,-21.7%,
COc1cccc(/C=C2\Sc3ccc(C(=O)NCC4CCCO4)cc3N(C)C2=O)c1 (configuration not stated),36.8%,
CCOc1ccc(N(CC(=O)NCCc2ccc(F)cc2)S(=O)(=O)c2ccccc2)cc1,-2.73%,
COc1ccc(NC(=O)NCCN2CCN(c3ccc(C)cc3)CC2)c(Cl)c1,0.531%,
CCOc1ccc(C(C(=O)NC2CCCC2)N(C(=O)c2snc(C(N)=O)c2N)C2CCCC2)cc1 (configuration not stated),-24.3%,
CCOCCCNc1nc(-c2ccccc2)nc2ccccc12,19.4%,
Cc1ccc(O)c(/C=N/NC(=O)COc2ccc3c(C)cc(=O)oc3c2)c1,7.45%,
O=C(N/C(=C/c1ccc(Cl)cc1)C(=O)N1CCCCC1)c1ccco1,1.31%,
O=C(CN1C(=O)COc2ccc(Cl)cc21)N1CCOCC1,1.36%,
COc1ccc(-c2nc3c(s2)CCc2onc(-c4ccc(OC)cc4)c2-3)cc1,5.56%,
CN(Cc1ccccc1)C(=O)C1CCCN(c2ncnc3c2nc2n3CCCCC2)C1 (configuration not stated),-7.48%,
COc1ccc(CSc2nnnn2-c2ccc(O)cc2)cc1F,26%,
Cc1nc2ccccc2c(=O)n1Cc1ccc([N+](=O)[O-])cc1,-0.0877%,
CCOCCCn1c(SCC(=O)Nc2cc(OC)ccc2OC)nc2ccccc2c1=O,15.9%,
COc1cccc(N(CC(=O)NCc2ccccc2)C(=O)CCC(=O)Nc2nccs2)c1,-4.88%,

# Reference: PubChem BioAssay AID1768 (National Center for Advancing Translational Sciences (NCATS), 2009)
